Results on 25 molecules are retold here after PubChem BioAssay (NCI).

Some test systems named below: DU-145 prostate; K-562 leukemia; MDA-MB-231 breast; RXF 393 renal; SF-268 CNS; SF-295 CNS; SF-539 CNS; UACC-257 melanoma; M14 melanoma.
What all share (test): NCI-60 one-dose screen, 48 h (100 = growth as untreated, 0 = no growth, -100 = all killed)
Conditions in all cases: 10 µM

The panel holds about 83,000 compounds, 20% with a hit somewhere; the sample as a whole holds those more often.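 Single-dose data. Exposure time 48 hours. Values below 10 considered active.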 Values without a mark were called inactive. The source made the active and inactive calls.

On to `COc1cc(Cn2c(-c3ccccc3)c(Cl)c3c2-c2oncc2CC3)cc(OC)c1`, for which the growth with DU-145 prostate was 95.9%; in the test on K-562 leukemia it was 12.9%; with MDA-MB-231 breast it was 67.5%; in the test with RXF 393 renal, 115%; in the test on SF-268 CNS it was 68.8%; with SF-295 CNS, 61%. Also, the results for the growth with SF-539 CNS, with UACC-257 melanoma and in the test with M14 melanoma were 93.9%, 86% and 79%, respectively.
With `O=C(NNc1nc(N2CCCC2)nc(N2CCCC2)n1)c1ccccc1`, the growth in the test with DU-145 prostate is 107%; with MDA-MB-231 breast, 100%; with RXF 393 renal, 116%; in the test on SF-268 CNS it was 106%; with SF-295 CNS it was 128%; in the test with SF-539 CNS, 113%. Further, the values for the growth in the test with UACC-257 melanoma and in the test with M14 melanoma were 96.6% and 132%, respectively.
As for `CC(C)/C(=N/O)c1ccccc1`, the growth was 114% in the test on DU-145 prostate; 104% in the test on K-562 leukemia; 99.8% in the test with MDA-MB-231 breast; 121% in the test on RXF 393 renal; 112% in the test with SF-268 CNS; 103% with SF-295 CNS. Besides, the growth is 94.6% in the test with SF-539 CNS, 109% in the test on UACC-257 melanoma and 109% with M14 melanoma.
Take `Cn1c(=O)c2[nH]c(C(O)c3ccc(Cl)cc3)nc2n(C)c1=O` (stereo not drawn): the growth in the test with DU-145 prostate is 104%; with K-562 leukemia, 113%; with MDA-MB-231 breast, 100%; with RXF 393 renal it was 120%; with SF-268 CNS, 104%; with SF-295 CNS, 104%. Moreover, the growth is 105% in the test on SF-539 CNS, 97.7% in the test on UACC-257 melanoma and 90.6% in the test on M14 melanoma.
As to `CCCCCN(CCCCC)C(C)C(O)c1ccc2cc(Cl)c3ccccc3c2c1` (stereo not drawn), the growth in the test on DU-145 prostate is 109%; with K-562 leukemia, 81.4%; in the test on MDA-MB-231 breast, 92.7%; in the test with RXF 393 renal, 97.5%; in the test on SF-268 CNS, 102%; with SF-295 CNS, 82.7%. Also, the growth in the test on SF-539 CNS was 104%; with UACC-257 melanoma, 97.7%; in the test on M14 melanoma it was 93.1%.
In the case of `O=C(c1ccccc1)C(Sc1ccccc1)c1ccccc1` (stereo not drawn), the growth was 29.7% with DU-145 prostate; 84.5% with K-562 leukemia; 89.2% with MDA-MB-231 breast; 80.7% in the test with RXF 393 renal; 92.6% in the test with SF-268 CNS; 113% in the test on SF-295 CNS. In addition, the growth with SF-539 CNS was 99.5%; in the test with UACC-257 melanoma, 98.8%; with M14 melanoma, 94.5%.
For `C=CCNCCCN1C(=O)c2ccc3c4c(ccc(c24)C1=O)C(=O)N(CCCNCC=C)C3=O`, the growth is -94.8% (active) in the test on DU-145 prostate; 0.431% (active) with K-562 leukemia; 1.35% (active) in the test with MDA-MB-231 breast; -94.1% (active) in the test with RXF 393 renal; -22.1% (active) with SF-268 CNS; -76.9% (active) in the test on SF-295 CNS. The growth in the test with SF-539 CNS was -88.7% (active); in the test on UACC-257 melanoma it was -84% (active); in the test on M14 melanoma it was -84.8% (active).
Regarding `CCN(CC)CC(O)Cc1ccc(OC)cc1` (stereo not drawn), the growth in the test on DU-145 prostate is 115%; in the test with K-562 leukemia, 101%; in the test with MDA-MB-231 breast, 105%; with RXF 393 renal, 106%; in the test on SF-268 CNS, 114%; with SF-295 CNS, 109%. Also, the growth is 97.4% in the test with SF-539 CNS, 113% in the test on UACC-257 melanoma and 116% in the test with M14 melanoma.
In the case of `Cc1cn(C(=O)/C(Cl)=C(/Cl)C(=O)O)c2ccccc12`, the growth is 113% in the test on DU-145 prostate; 97.9% with K-562 leukemia; 96.3% with MDA-MB-231 breast; 112% in the test on RXF 393 renal; 103% in the test on SF-268 CNS; 112% in the test with SF-295 CNS. The growth in the test on SF-539 CNS was 111%; in the test with UACC-257 melanoma, 111%; in the test on M14 melanoma it was 99.7%.
In the case of `CC1(C)Cc2c(cn(Cc3ccccc3)c2-c2ccccc2)-c2oncc21`, the growth with DU-145 prostate was 103%; in the test with K-562 leukemia, 74.7%; with MDA-MB-231 breast, 104%; in the test on RXF 393 renal, 98%; with SF-268 CNS, 107%; in the test on SF-295 CNS, 99.5%. The results for the growth in the test on SF-539 CNS, in the test on UACC-257 melanoma and in the test on M14 melanoma were 107%, 101% and 100%, respectively.
Consider `COc1cc(-c2nc(-c3nnc(-c4cccnc4)o3)c3ccccn23)cc(OC)c1OC`, for which the growth in the test on DU-145 prostate is 114%; with K-562 leukemia, 95.4%; in the test on MDA-MB-231 breast, 97.7%; in the test with RXF 393 renal, 115%; in the test on SF-268 CNS, 95.7%; in the test with SF-295 CNS, 79.5%. Also, the growth in the test on SF-539 CNS was 107%; in the test on UACC-257 melanoma, 104%; with M14 melanoma it was 110%.
Turning to `O=C(O)c1ccccc1C(=O)c1cccc2c(F)cccc12`, the growth with DU-145 prostate was 112%; in the test on K-562 leukemia, 108%; in the test with MDA-MB-231 breast, 99.2%; with RXF 393 renal it was 114%; with SF-268 CNS, 111%; in the test with SF-295 CNS it was 122%. The growth with SF-539 CNS was 104%; with UACC-257 melanoma, 98.4%; in the test on M14 melanoma, 103%.
For `COc1ccc(Cn2cc3c(c2-c2ccccc2)CC(C)(C)c2cnoc2-3)cc1`, the growth in the test with DU-145 prostate was 37.6%; with K-562 leukemia it was 18%; in the test with MDA-MB-231 breast, 57.6%; in the test on RXF 393 renal, 20.3%; in the test with SF-268 CNS, 40.9%; in the test on SF-295 CNS, -10.7% (active). The results for the growth with SF-539 CNS, in the test on UACC-257 melanoma and in the test with M14 melanoma were 6.34% (active), 58.3% and 40.1%, respectively.
As to `COc1ccc(Cn2cc3c(c2-c2cc(OC)c(OC)c(OC)c2)CCc2cnoc2-3)cc1[N+](=O)[O-]`, the growth in the test with DU-145 prostate was 10.1%; with K-562 leukemia, 15.3%; in the test on MDA-MB-231 breast it was 25.6%; in the test with RXF 393 renal, 10.5%; with SF-268 CNS, 47.6%; in the test with SF-295 CNS, -15.3% (active). Further, the growth in the test with SF-539 CNS was -10.5% (active); in the test with UACC-257 melanoma it was 78.1%; in the test with M14 melanoma, 11.4%.
Take `O=[N+]([O-])C1CC2C=CC1C2` (stereo not drawn): the growth was 94.7% in the test on DU-145 prostate; 101% with K-562 leukemia; 111% in the test with MDA-MB-231 breast; 99% in the test with RXF 393 renal; 89.6% in the test with SF-268 CNS; 92.8% in the test with SF-295 CNS. Besides, the growth with SF-539 CNS is 102%; in the test on UACC-257 melanoma, 105%; in the test on M14 melanoma, 98.7%.
As for `COc1ccc(/C(=C/c2cc(OC)c(OC)cc2[N+](=O)[O-])C(=O)O)cc1`, the growth with DU-145 prostate is 124%; with K-562 leukemia, 94.6%; in the test on MDA-MB-231 breast, 96.7%; in the test on RXF 393 renal, 126%; with SF-268 CNS, 111%; in the test with SF-295 CNS, 121%. Also, the values for the growth in the test with SF-539 CNS, with UACC-257 melanoma and in the test with M14 melanoma were 99.6%, 118% and 104%, respectively.
For the molecule `C#CCNCCCN1C(=O)c2ccc3c4c(ccc(c24)C1=O)C(=O)N(CCCNCC#C)C3=O`, the growth in the test with DU-145 prostate is -98.8% (active); in the test on K-562 leukemia, -4.82% (active); in the test on MDA-MB-231 breast, 0.356% (active); in the test on RXF 393 renal, -91.4% (active); with SF-268 CNS, -26.4% (active); in the test with SF-295 CNS, -82.9% (active). Also, the growth in the test on SF-539 CNS was -97% (active); with UACC-257 melanoma, -87.8% (active); in the test on M14 melanoma it was -91% (active).
For the molecule `CCOC(=O)c1c(Cl)c2c(n1Cc1cccc(OC)c1)-c1oncc1CC2`, the growth is 21.6% in the test with DU-145 prostate; 17.6% in the test with K-562 leukemia; 57.1% with MDA-MB-231 breast; 46.5% in the test on RXF 393 renal; 44.5% in the test with SF-268 CNS; -1.65% (active) with SF-295 CNS. For the same molecule, the values for the growth in the test on SF-539 CNS, in the test with UACC-257 melanoma and with M14 melanoma were 5.6% (active), 49.1% and 17.9%, respectively.
As for `CCCCCCCCCCCCCC[n+]1ccc(C)cc1`, the growth with DU-145 prostate is 5.11% (active); in the test with K-562 leukemia, 9.19% (active); with MDA-MB-231 breast, -40.2% (active); with RXF 393 renal, -19.6% (active); in the test on SF-268 CNS it was -32.4% (active); with SF-295 CNS it was -67.1% (active). Besides, the growth in the test on SF-539 CNS is -33.5% (active); with UACC-257 melanoma it was -21.6% (active); in the test on M14 melanoma, -72.7% (active).
As to `COc1ccc(-c2nc(SCC(=O)c3ccc(Br)cc3)[nH]c(=O)c2C#N)cc1`, the growth was 103% with DU-145 prostate; 96.1% in the test with K-562 leukemia; 105% in the test with MDA-MB-231 breast; 106% with RXF 393 renal; 96.2% in the test with SF-268 CNS; 100% in the test with SF-295 CNS. Moreover, the results for the growth in the test on SF-539 CNS, with UACC-257 melanoma and with M14 melanoma were 111%, 111% and 98.5%, respectively.
In the case of `COc1ccccc1Cn1cc2c(c1-c1ccccc1)CCc1cnoc1-2`, the growth in the test with DU-145 prostate was 51.8%; with K-562 leukemia, 19%; in the test with MDA-MB-231 breast, 56%; in the test with RXF 393 renal it was 38.3%; with SF-268 CNS, 37.5%; in the test with SF-295 CNS it was -3.81% (active). Further, the growth in the test on SF-539 CNS is 11%; with UACC-257 melanoma, 50%; with M14 melanoma it was 34.5%.
As to `O=[N+]([O-])c1ccc2c(c1)Cc1cc(I)ccc1-2`, the growth in the test on DU-145 prostate was 116%; in the test on K-562 leukemia it was 95.6%; in the test with MDA-MB-231 breast it was 102%; in the test with RXF 393 renal it was 101%; in the test on SF-268 CNS, 103%; with SF-295 CNS, 82.5%. Besides, the results for the growth in the test on SF-539 CNS, in the test with UACC-257 melanoma and in the test on M14 melanoma were 116%, 108% and 101%, respectively.
Take `Nc1ccc2c(c1)Cc1cc(N)c(Cl)cc1-2`: the growth was 119% in the test on DU-145 prostate; 104% with K-562 leukemia; 88.4% with MDA-MB-231 breast; 110% with RXF 393 renal; 113% with SF-268 CNS; 99.1% in the test with SF-295 CNS. Also, the growth with SF-539 CNS was 95.9%; with UACC-257 melanoma it was 94.5%; in the test with M14 melanoma, 107%.
As to `O=C1/C(=C/c2cccs2)CCC/C1=C\c1cccs1`, the growth with DU-145 prostate was 92.9%; in the test with K-562 leukemia it was 94.8%; with RXF 393 renal, 91.9%; in the test with SF-268 CNS, 96.2%; in the test with SF-295 CNS, 104%; in the test on SF-539 CNS it was 100%. The growth in the test on UACC-257 melanoma is 96.9%; with M14 melanoma it was 87.5%.
For the molecule `COC1OC2COC(c3ccccc3)OC2C(=O)C1NC(=O)c1ccccc1` (stereo not drawn), the growth in the test with DU-145 prostate is 95.6%; in the test on K-562 leukemia, 127%; in the test on MDA-MB-231 breast it was 94.1%; in the test on RXF 393 renal it was 122%; in the test with SF-268 CNS, 99.1%; in the test with SF-295 CNS it was 88.5%. Besides, the growth in the test with SF-539 CNS was 101%; with UACC-257 melanoma, 104%; in the test on M14 melanoma it was 99.8%.
